# Data as given in PubChem BioAssay AID2314 (National Center for Advancing Translational Sciences (NCATS), 2010).
# Hit rate of the full screen: of about 300,000 compounds, about 37,000 (12%) were called active. The entries come from a sample that favours actives as a whole. Values without a mark were called inactive. Cut-off read from the data, not from the text of the source: active = max response mostly above about 13% (no sharp cut-off); inactive = mostly below about 14%.
# Test: Cycloheximide Counterscreen for Small Molecule Inhibitors of Shiga Toxin; note: read at 38.3 µM for the half of the compounds with a filed dose; 0% is about no effect
# Details: cell reporter, cycloheximide protein synthesis inhibition counterscreen; stronger effect = higher value
row,SMILES,max response
1,Cc1cccc(C(=O)Nc2ccccc2C(=O)NCc2cccnc2)c1,-1.87%
2,CCCc1cc(=O)oc2c(C)c(OCC(=O)NCc3ccccn3)ccc12,-0.405%
3,Cc1cccc(NC(=O)COC(=O)CCc2ccccc2)c1C,-2.64%
4,CCCn1c(C2CCCN2c2nc(-c3ccc(C)cc3)cs2)nc2cc(Cl)c(N3CCCCC3)cc21 (configuration not stated),2.93%
5,COc1ccc(NC(=O)CNC(=O)Cc2ccccc2)cc1OC,-3.3%
6,Cc1nc(N=C(N)N)nc2c(C)cccc12,3.71%
7,O=C(CSc1nnnn1C1CCCC1)Nc1ccc2c(c1)OCCO2,20.7% (active)
8,NS(=O)(=O)c1ccc(NC(=O)COC(=O)c2ccc(Cl)nc2)cc1,-4.06%
9,Cn1nnnc1-c1cc(Cl)cc(Cl)c1,1.2%
10,COc1cc(/C=C/C(=O)O)cc(S(=O)(=O)Nc2ccccc2C(=O)NCCc2ccccc2)c1OC,41.8% (active)
11,CCOc1ccc(CN2CCC(n3nccc3NC(=O)C3CC3)CC2)cc1CO,-1.74%
12,Cc1ccc(C(=O)O/N=C(\N)c2ccccn2)cc1Cl,13.6%
13,COc1cccc(-n2c(SCC(=O)c3c[nH]c4ccccc34)nc3ccccc3c2=O)c1,-2.32%
14,Cc1cc(O)c(C(=O)/C=C/c2c(F)c(F)c(F)c(F)c2F)c(=O)o1,35.8% (active)
15,Cc1ccc(C(=O)OC(C)CN2CCOCC2)cc1 (configuration not stated),16.8%
16,S=c1[nH]c2ccccc2c2ccccc12,1.83%
17,CCn1c(CC(=O)Nc2ccccc2C)nnc1SCC(=O)NC1=NCCS1,7.82%
18,CNc1[nH]ncc1[N+](=O)[O-],40.2% (active)
19,CCOC(=O)c1sc(NC(=O)c2ccncc2)nc1C,0.888%
20,CCOc1ccc(NC(=O)Nc2cc(C)on2)cc1,43.6% (active)
21,Cc1ccc2c(c1)N(CC(=O)N1CCOCC1)C(=O)CO2,-3.08%
22,Cc1ccc(C)c(OCc2cc(C(=O)N3CCN(c4cnccn4)CC3)no2)c1,19.7%
23,COc1ccc(Br)cc1/C=N/Nc1ccc(Cl)c(C(=O)O)c1,7.13%
24,COc1cc(C(=S)N2CCOCC2)ccc1O,-0.128%
25,O=[N+]([O-])c1cccc(Nc2c3ccccc3nc3ccccc23)c1,4.55%

row,SMILES,max response
1,NC(=O)c1cc(-c2cccnc2)nc2ccc(Br)cc12,0.502%
2,COc1cc(NC(=S)NNC(=O)CC(C)C)c(OC)cc1Cl,-6.7%
3,COCC(=O)Nc1ccc(Br)cc1,-0.947%
4,CC(=O)Nc1ccccc1OC(=O)N1CCOCC1,11.6%
5,Cc1ccc(NC(=O)c2c(NC(=O)CCC(=O)O)sc3c2CCCCC3)cc1,39.3% (active)
6,Cc1ccc(SCC(=O)c2cc(C)c(OC(=S)N(C)C)c(C)c2)cc1,26.1% (active)
7,COc1ccc(-c2noc(CNC(=O)C(C)Oc3ccccc3)n2)cc1 (configuration not stated),0.411%
8,C=CCN(C(=O)Nc1ccc2oc(C)nc2c1)c1ccccc1,44.6% (active)
9,CCOc1ccc(-n2c(N)c(C(=O)NCC3CCCO3)sc2=S)cc1 (configuration not stated),-1.47%
10,Cc1ccccc1NC(=O)c1cc(S(=O)(=O)N2CCOCC2)cs1,1.05%
11,COc1ccc(OC)c(C(=O)c2ccc(C(=O)N3CCN(Cc4csc(C)n4)CC3)cc2)c1,-2.77%
12,COc1ccc(COC(=O)N/N=C(\C)CC(=O)Nc2ccc(Cl)cc2)cc1,12.4%
13,COc1ccccc1OCCNc1cc(N2CCOCC2)ccc1[N+](=O)[O-],24.7% (active)
14,O=C(c1cccc([N+](=O)[O-])c1)N1CCN(Cc2ccccc2)CC1,-6.89%
15,O=C(CN(C(=O)CCC(=O)Nc1nccs1)c1ccc(F)cc1)NCc1ccc2c(c1)OCO2,-6.07%
16,CSCCC(NS(=O)(=O)c1ccc(C)cc1)C(=O)N1CCCC1 (configuration not stated),-0.967%
17,S=C(c1ccccc1)N1CCCC1,-0.586%
18,CCC(C)(C)NC(=O)CN(C(=O)CCC(=O)Nc1nccs1)c1ccc2c(c1)OCO2,-3.66%
19,Cc1n[nH]c(=O)nc1N/N=C/c1cccs1,25.7% (active)
20,CCCc1nnc(SCC(=O)N2C(C)CCCC2C)n1CC (configuration not stated),7.27%
21,COc1ccc(/C=N/NS(=O)(=O)c2ccc(NC(C)=O)cc2)cc1,-2.62%
22,CC(C)Cc1ccc(C(C)C(=N)N)cc1 (configuration not stated),-2.08%
23,Cc1ccc(N(C(=O)C(F)(F)F)C(C(=O)NC2CCCCC2)c2ccncc2)cc1C (configuration not stated),-3.75%
24,CN(C)N1C(N)=C(C#N)C(c2ccc(Br)cc2)C2=C1CCCC2=O (configuration not stated),11.2%
25,O=C(Nc1cccc2ccccc12)c1onc2c1CCCC2,43.2% (active)

row,SMILES,max response
1,COc1ccc(-c2nnc(SCC(=O)c3cccs3)o2)c(OC)c1,51.4% (active)
2,COC(=O)c1cc(Cl)c(NC(=O)c2ccco2)cc1OC,3.33%
3,O=C(CC(=O)N/N=C\c1cccc(Cl)c1Cl)NCc1ccccc1,8.71%
4,Cc1ccc(C)n1NC(=O)c1ccc([N+](=O)[O-])cc1,-0.957%
5,Cc1ccc(NC(=S)NCc2ccccc2Cl)c(C)c1,10.7%
6,CCC(C)[C@@H](N)C(=O)O (some centres not stated),-4.08%
7,O=C(Nc1ccon1)c1cccc(Cl)c1,8.4%
8,C=CCc1ccccc1OCC(=O)N/N=C/c1ccccc1OCC,9.76%
9,COc1ccc(C)cc1NC(=O)CNCc1cccs1,8.07%
10,COc1ccc(C(=O)Nc2ccc(F)cc2F)cc1,28.7%
11,O=C(COC(=O)c1ccc(S(=O)(=O)Nc2ccccc2)cc1)NCC1CCCO1 (configuration not stated),-1.31%
12,CCOc1ccc(-c2ccc(SCC(=O)N3CCOCC3)nn2)cc1,23.3%
13,CC(=O)Nc1ccc(N2C(=O)CC(Sc3nccc(C)n3)C2=O)cc1 (configuration not stated),-0.348%
14,COc1ccc(C(=O)NC2CC(C)(C)Cc3c2cnn3-c2ccccc2C)o1 (configuration not stated),-0.937%
15,Cc1cc(-n2nc(C)cc2C)n2ncc(-c3ccccc3)c2n1,42.3% (active)
16,CCn1c(SCC(=O)Nc2ccc3c(c2)OCCO3)nc2c(c1=O)SC(C)C2 (configuration not stated),-2.67%
17,CCc1cc(C(c2ccccc2OC)N2CCOCC2)c(NC(=O)c2ccccc2)s1 (configuration not stated),12.9%
18,COc1ccc(C(CNC(=O)c2cccnc2SC)N2CCOCC2)cc1 (configuration not stated),-3.3%
19,OCCNc1nc2ccccc2[nH]1,-3.17%
20,Cc1c(NC(=O)c2coc(=O)c(Br)c2)c(=O)n(-c2ccccc2)n1C,10.1%
21,CCCCN1Cc2c(nc3cc(-c4ccccc4)[nH]n3c2=O)C1=O,7.79%
22,CS(=O)(=O)c1ccc(Cl)c(NC(=O)Nc2ccccc2)c1,-1.05%
23,O=C(OCc1ccc([N+](=O)[O-])cc1)c1ccccn1,-3.03%
24,COc1ccc(C2=NOC3(CC(=O)N(c4ccc(C)cc4)C3=O)C2)cc1 (configuration not stated),14.2%
25,O=C(c1ccc2ccccc2n1)N1CCN(c2ccccc2Cl)CC1,25.6% (active)

row,SMILES,max response
1,COc1ccc(/C=N/NC(=O)c2ccc(Cl)cc2)cc1COC(C)=O,1.21%
2,COc1ccc(NC(=O)CN2C(=O)COc3ccc(S(=O)(=O)N4CCOCC4)cc32)c(OC)c1,-3.45%
3,Cc1cccc(CS(=O)(=O)c2ncc(Cl)c(C(=O)Nc3ccc(F)cc3)n2)c1,30.3% (active)
4,CS(=O)(=O)Nc1ccccc1N=C(c1ccccc1)c1ccccc1,-4.16%
5,O=C(NCCc1ccccc1)c1ccc(NC2=NC3CS(=O)(=O)CC3S2)cc1 (configuration not stated),3.38%
6,Cc1ccc(C2C3=C(Nc4[nH]n(-c5ccccc5)c(=O)c42)c2ccccc2C3=O)cc1 (configuration not stated),-3.8%
7,COc1cccc(C(=O)NNC(=O)c2ccccc2Br)c1,-3.22%
8,c1ccc(-c2ccc(OCCN3CCOCC3)cc2)cc1,47.6% (active)
9,COc1cccc(CNc2ncc(-c3ccccc3)n2C)c1,23.9% (active)
10,COc1ccc(C=C(C#N)C#N)c(CSc2ccccn2)c1,-3.44%
11,CCc1cc(CNC(=O)CC2C(=O)NCCN2Cc2ccccc2C(F)(F)F)on1 (configuration not stated),-1.48%
12,COc1ccc(C2/C(=C(/O)c3ccccc3)C(=O)C(=O)N2C)c(OC)c1 (configuration not stated),5.88%
13,O=C(CSc1nc2ccccc2s1)Nc1ccc(C(=O)O)cc1,-4.27%
14,CCn1c(/C=C/c2ccc([N+](=O)[O-])o2)nc2ccccc2c1=O,-4.66%
15,O=C(NC1CCC(O)CC1)c1ccccc1OCc1ccc(F)cc1 (configuration not stated),-3.74%
16,Cc1nn2c(=O)cc(COC(=O)c3ccc(NC(=O)C(C)(C)C)cc3)nc2s1,-6.18%
17,O=C(CN1CCN(c2ccccn2)CC1)NCc1cccs1,-3.83%
18,O=C1/C(=C/c2cccs2)CCc2ccccc21,62.8% (active)
19,NS(=O)(=O)c1ccc(NC(=O)COC(=O)c2cc3ccccc3oc2=O)cc1,10.3% (active)
20,Nc1ncc(-c2cc3ccccc3oc2=O)s1,43.5% (active)
21,CCOc1ccccc1N1CCN(C(=O)COc2ccc3c(C)cc(=O)oc3c2)CC1,-3.54%
22,CCCN1CCC(=O)N(C(CSc2ccc(OC)cc2)Cc2ccccc2)CC1 (configuration not stated),6.9%
